Results as given in PubChem BioAssay AID449762 (Southern Research Specialized Biocontainment Screening …, 2010).
Screen size: about 330,000 compounds; about 1,900 (0.58%) were called active. Another 4% or so got no clear call; they are omitted. No stated cut-off is given here; in the data, inconclusive means inhibition above about 70% without an active follow-up result; inactive means below that. These entries were drawn from the full list. Potency and affinity values are given separately.

Assay: M. tuberculosis growth inhibition, HTS (AID 449762);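 further: bacterial growth assessed after seven days of incubation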
Conditions: M. tuberculosis H37Rv growth inhibition, 7H9 media; at 25 µM; stronger effect = higher value

SMILES	inhibition
CCCCCn1c(CCC(=O)Oc2ccccc2OC)nc2c1c(=O)[nH]c(=O)n2CCCC	4.88% (inactive)
COc1ccccc1CNC(=O)COC(=O)c1ccccc1SCC(=O)N1CCCC1	1.81% (inactive)
COc1ccccc1OCC(=O)N(Cc1nnc(-c2ccccc2Cl)o1)C1CC1	0.28% (inactive)
COCCN(Cc1ccccc1)P(=O)(O)c1ccccc1OCC(=O)O	-0.51% (inactive)
Cc1ccc2oc(=O)c(/C=C(\O)c3ccccc3)nc2c1	-2.76% (inactive)
C/C(O)=C/c1nc2ccccc2[nH]c1=O	3.14% (inactive)
CC(=O)Nc1ccc(NC(=O)C(C)Oc2ccc(C)nc2[N+](=O)[O-])cc1 (stereo unspecified)	6.29% (inactive)
CCN(CCn1cccn1)C(=O)c1cc(COc2cccc3cccnc23)on1	-3.82% (inactive)
CC(C)(C)c1ccc(C(=O)N2CCN(CCNC(=O)C(=O)NCc3ccccc3)CC2)cc1	-0.83% (inactive)
Cc1ccc(C(=O)N2CCN(CCNC(=O)C(=O)NCc3ccc(Cl)cc3)CC2)cc1	4.33% (inactive)
O=C(Nc1ccccc1)N(CCCN1CCOCC1)Cc1ccccc1F	-5.07% (inactive)
CCOC(=O)N1CCC2(CC1)CC(=O)c1c(ccc3oc(C(=O)O)c(C)c13)O2	-2.67% (inactive)
COc1ccc2c(c1)CC(N1CCN(C)CC1)c1cc(OC)ccc1S2 (stereo unspecified)	9.95% (inactive)
c1ccc2c(c1)CC(N1CCCCC1)c1ccccc1S2 (stereo unspecified)	0.42% (inactive)
O=C(Nc1cc([N+](=O)[O-])ccc1C(=O)NCCN1CCOCC1)c1ccccc1	5.18% (inactive)
COCCn1c(SCc2nnc(-c3ccc(OC)c(OC)c3)o2)nnc1-c1ccncc1	5.88% (inactive)
Cc1ccc(-c2nnc(NCc3nc4ccccc4[nH]3)c3ccccc23)cc1S(=O)(=O)N(C)C	-2.52% (inactive)
Cn1c(-c2sc3cc(C(F)(F)F)cnc3c2-c2ccccn2)n[nH]c1=S	-2.76% (inactive)
O=C(OCC(=O)N1CCCC1)c1ccccc1O	3.14% (inactive)
O=C(OCC(=O)N1CCCCCC1)c1ccccc1Br	4.05% (inactive)
CC1CN(C(=O)COC(=O)c2ccc(F)cc2Cl)CC(C)O1 (stereo unspecified)	6.83% (inactive)
CC12CCC(C(=O)NCCCN3CCOCC3)(C(Br)C1=O)C2(C)C (stereo unspecified)	-0.09% (inactive)
Cc1cc(Cc2c(O)[nH]c(=S)[nH]c2=O)ccc1OC(C)C	-6.7% (inactive)
COC(=O)C1(CC2CC(c3ccccc3)=NO2)CCN(C(=O)OC(C)(C)C)CC1 (stereo unspecified)	3.82% (inactive)

SMILES	inhibition
Cc1cc(Cl)ccc1OCCCC(=O)NN	13.1% (inactive)
Cc1cc(Cl)ccc1OCCCC(N)=O	-4.53% (inactive)
CCc1ccc(/C=C2/SC(=S)N(CCC(=O)NCCCN3CCOCC3)C2=O)cc1	-8.2% (inactive)
CN1CCN(c2ccc(NC(=O)c3ccc(-c4cccc([N+](=O)[O-])c4)o3)cc2)CC1	0.14% (inactive)
CC(C)(C)C(=O)N1CCN(c2ccc(NC(=O)c3ccco3)cc2)CC1	2.75% (inactive)
COCCN1CCN(C(=O)c2cc(COc3cc(C)ccc3C)on2)CC1	-2.97% (inactive)
Cc1cnc(NC(=O)CC2CCCC2)s1	1.33% (inactive)
Cc1cnc(NC(=O)C2CCC(C(C)(C)C)CC2)s1 (stereo unspecified)	-5.46% (inactive)
Cc1cccc(NC(=O)COC(=O)c2ccc3c(=O)n4c(nc3c2)CCC4)c1	0.33% (inactive)
CCNC(=O)NC(=O)C(C)On1nnc2ccc(S(=O)(=O)N(CC)CC)cc21 (stereo unspecified)	-3.62% (inactive)
C=CCSc1nc(N)c2c(C)c(C)sc2n1	-14.5% (inactive)
O=c1c2c(-c3ccccc3)csc2ncn1/N=C/c1cccc([N+](=O)[O-])c1O	0.37% (inactive)
O=c1c2c(-c3ccc(Cl)cc3)csc2ncn1/N=C/c1cccc([N+](=O)[O-])c1O	3.59% (inactive)
CCOC(=O)N1CCN(c2c(NCC3CCCO3)c(=O)c2=O)CC1 (stereo unspecified)	2.94% (inactive)
COC(=O)c1cccc(NC(=O)CSc2nnc(C)o2)c1	3.7% (inactive)
Nc1ccc(CC2SC(=O)NC2=O)cc1 (stereo unspecified)	-2.9% (inactive)
CCOc1ccc(CC2S/C(=N/c3ccccn3)NC2=O)cc1 (stereo unspecified)	-1.03% (inactive)
CCc1c(C(=O)Nc2ccc(OC)cc2)[nH]c(C)c1C(C)=O	0.65% (inactive)
O=S(=O)(Nc1ncccn1)c1ccc(Cl)cc1	-3.71% (inactive)
CCCC(=O)Nc1nc2nc(-c3ccccc3)cc(=O)n2[nH]1	-6.79% (inactive)
CCC(=O)Nc1nc2nc(-c3ccccc3)cc(=O)n2[nH]1	-4.67% (inactive)
Clc1cccc(Cl)c1COc1ccncc1	-7.66% (inactive)
O=C(CNC(=O)c1ccccc1Cl)OC1CCOC1=O (stereo unspecified)	0.14% (inactive)
CC(=O)c1cccc(NC(=S)NC2CC2)c1	-5.17% (inactive)

SMILES	inhibition
O=C(Nc1ccc2nsnc2c1)C1CC1	0.63% (inactive)
CC(=O)c1cccc(NC(=S)NC2CCCCC2)c1	0.31% (inactive)
S=C(Nc1ccc2nsnc2c1)NC1CCCCC1	-5.66% (inactive)
CCc1c(C)sc(NC(=O)c2cc(-c3cc(OC)ccc3OC)on2)c1C#N	9.02% (inactive)
CCCCCCCCNC(CO)(CO)CO	-13.8% (inactive)
O=C(C1=C[C@H](c2ccc(Br)cc2)C[C@H](OCCCCO)O1)N1CCOCC1	8.9% (inactive)
CCn1cc(CNC(=O)C2CCC(=O)N(C3CCCCCC3)C2)cn1 (stereo unspecified)	-6.38% (inactive)
COC(=O)C1=NNC(C(=O)c2ccco2)C1c1ccccc1 (stereo unspecified)	4.3% (inactive)
CCOC(=O)c1ccccc1NC(=O)COC(=O)C1CCCC1	27.5% (inactive)
CC[C@@H](C)[C@H](CN[C@H](CNC)[C@@H](C)O)NCCc1ccc(OC)cc1	0.9% (inactive)
CC[C@H](C)[C@@H](CNC)NC[C@@H](Cc1ccc(O)cc1)NCC(C)(C)C	-12.2% (inactive)
CCCCN(CC)C(=O)CSc1nc2ccccc2c(=O)n1CC1COc2ccccc2O1 (stereo unspecified)	15% (inactive)
O=C(NCc1cccc(Cl)c1)c1cc(=O)[nH]c2ccccc12	-6.18% (inactive)
COC(=O)CN(C#N)c1nc(OC)nc(N(C)C)n1	9.53% (inactive)
CCOC(=O)CN(C#N)c1nc(C)cc(C)n1	-0.56% (inactive)
O=C(COC(=O)c1ccccc1)Nc1cc(S(=O)(=O)N2CCCCCC2)ccc1Cl	-13% (inactive)
CCN1C(=O)[C@@H]2[C@@H](c3ccc(-c4ccc(C(C)=O)cc4)c(OC)c3)N3CCC[C@@]3(C(=O)OC)[C@@H]2C1=O	18.4% (inactive)
CC(=O)C[C@H](O)CC(=O)[C@H]1OC(=O)CCCCCCc2ccccc21	4.94% (inactive)
CC1(C)CC(=O)C2=C(C1)Nc1ccccc1[S@]2=O	1.12% (inactive)
COc1ccc(C2=NCCc3cc(OC)c(OC)cc32)cc1OC	4.26% (inactive)
OCC1(Cc2ccccc2Cl)CCN(C/C=C/c2ccccc2)CC1	2.72% (inactive)
COc1ccc(CC2(CO)CCN(C/C=C/c3ccccc3OC)CC2)cc1	50.6% (inactive)
Cc1ccc(-n2nc(CC#N)c(C#N)c2N)cc1Cl	-3.34% (inactive)
Cc1ccc2[nH]c(O)c(N=O)c2c1	-3.5% (inactive)

SMILES	inhibition
O=Nc1c(O)[nH]c2ccc(F)cc12	-7.36% (inactive)
O=C(CSc1cccc[n+]1[O-])Nc1cccc(Oc2ccccc2)c1	2.29% (inactive)
O=C(C1CC(=O)N(c2ccc3c(c2)OCCO3)C1)N1CCN(Cc2ccccc2F)CC1 (stereo unspecified)	-2.42% (inactive)
COc1cccc2sc3ccc(C#CC4(O)CCCCC4)cc3c(=O)c12	47.6% (inactive)
COc1cccc2sc3ccc(C#Cc4ccc(N)cc4)cc3c(=O)c12	39.9% (inactive)
COc1ccc(S(=O)(=O)Cc2ccc(C(=O)N3CCN(C4CCCCC4)CC3)o2)cc1	-3.99% (inactive)
COc1ccc(NC(=O)c2ccc(CNc3c(NC4CCCCC4)c(=O)c3=O)cc2)c(OC)c1	-5.88% (inactive)
CCOc1ccccc1NC(=O)c1ccccc1N(C)S(C)(=O)=O	-4.2% (inactive)
COc1ccc(C2C(C#N)=C(N)N(N(C)C)C3=C2C(=O)CC(C)(C)C3)cc1OC (stereo unspecified)	7.78% (inactive)
COc1ccc(C2C(C#N)=C(N)N(Nc3ccccc3)C3=C2C(=O)CC(C)(C)C3)cc1C (stereo unspecified)	-5.96% (inactive)
CSc1ccccc1OCc1cc(C(=O)NC(C)CCn2cccn2)no1 (stereo unspecified)	-15.6% (inactive)
Cc1cc(C)n(C(=O)c2ccc([N+](=O)[O-])cc2N)n1	-4% (inactive)
Cc1cc(C)n(C(=O)c2ccc([N+](=O)[O-])cc2Cl)n1	5.54% (inactive)
Cc1nc([N+](=O)[O-])cn1CC(=O)c1ccc(Br)cc1	4.4% (inactive)
CC(C)C(=O)c1cn(CC(=O)NCc2ccc3c(c2)OCO3)c2ccccc12	-5.3% (inactive)
CS(=O)(=O)n1nc(-c2cccnc2)nc1NCc1ccccc1	0.47% (inactive)
CC(=O)n1nc(-c2ccccc2)nc1NCc1ccc(N(C)C)cc1	0.39% (inactive)
CCN(CC)CC(=O)NCC1(c2ccccc2)CCCC1	-3.12% (inactive)
O=C(O)C1C2C=CC(C2)C1C(=O)Nc1ccc(C(=O)N2CCCCC2)cc1 (stereo unspecified)	1.87% (inactive)
CCOC(=O)C(=O)N=Nc1c(O)n(C)c2ccccc12	1.87% (inactive)
COc1cccc(N=Nc2c(=O)[nH]n3c(C)cc(C)nc23)c1	0.98% (inactive)
Cc1cc(C)n2[nH]c(=O)c(N=Nc3ccccc3)c2n1	4.19% (inactive)
COc1ccc(/C=C/C(=O)c2oc3ccc(F)cc3c2C)cc1	10.9% (inactive)
Cc1c(C(=O)N2CCN(C(=O)c3ccccc3)CC2)oc2ccc(F)cc12	-0.86% (inactive)
